# Experimental data reported in PubChem BioAssay AID463205 (Broad Institute, 2010).
# Among all 2,400 compounds or so, about 20 (0.8%) were called active.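 How the source made its calls: active means AC50 no more than ten times the highest tested concentration, or full inhibition at every dose giving a flat fit (cut at about 30 µM in these data); inconclusive means flat fit with activity between 30% and 70%, or poor-quality invalid fit; inactive means AC50 more than ten times the top tested dose.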 The list comes from a sample in which actives are over-represented; it also holds similar structures and randomly drawn compounds.
# Test: inhibitors of ADP-Glo detection reagents, dose response, artefact control for GSK-3a inhibitor project, biochemical, luminescence, cell-free, homogeneous (AID 463205);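 further: kinase-free counter-screen against the ADP-Glo detection reagents only; potency is for inhibitors that reduce the luminescence signal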
# Details: 5 uM ADP
row,Structure (SMILES),AC50
1,Cc1cc(C)c2[nH]c(O)c(N=Nc3ccc(C(=O)O)cc3)c2c1,> 30 µM (inactive)
2,CCOC(=O)N1CCc2c(sc3[nH]c(=S)[nH]c(=S)c23)C1,> 30 µM (inactive)
3,CC1(C)Cc2cccc(C(=O)NCc3ccco3)c2O1,> 30 µM (inactive)
4,COc1cc(OC)cc(C(=O)O/N=C(\N)c2ccccn2)c1,> 30 µM (inactive)
5,CCCOc1ccc(-c2nnc(N)s2)cc1,> 30 µM (inactive)
6,COCCOC(=O)c1[nH]c2c(c1C)C(=O)CC(c1cc(OC)c(OC)c(OC)c1)C2 (configuration not stated),> 30 µM (inactive)
7,Nc1nc(-c2ccccc2)nc(-c2ccccc2O)n1,> 30 µM (inactive)
8,COc1cccc(/C=N/n2nnnc2N)c1OCC#N,> 30 µM (inactive)
9,CCCNC(=O)NC(C(=O)OC)C12CC3CC(CC(C3)C1)C2 (configuration not stated),> 30 µM (inactive)
10,O=C(COC(=O)c1cccc(S(=O)(=O)N2CCOCC2)c1)Nc1ncc(Cl)cc1Cl,> 30 µM (inactive)
11,Cc1nc2ncnn2c(C)c1Cc1c(Cl)cccc1Cl,> 30 µM (inactive)
12,Cc1nnc(SCC(=O)N2c3ccccc3CC2C)s1 (configuration not stated),> 30 µM (inactive)
13,O=C(c1ccc2c3n(nc2c1)-c1ccc(Cl)cc1CO3)N1CCOCC1,> 30 µM (inactive)
14,COc1ccc(C(=O)Nc2nc(C)cc(C)n2)cc1,> 30 µM (inactive)
15,NC(=O)c1ccsc1NC(=O)C1CC1,> 30 µM (inactive)
16,Nc1nc2n(n1)C(c1ccc(F)cc1)CC(c1ccc(F)cc1)N2 (configuration not stated),> 30 µM (inactive)
17,CCn1c2ccccc2c2nnc(SCC(N)=O)nc21,> 30 µM (inactive)
18,CC(=O)Nc1cccc(-c2csc(Nc3ccc(C)cn3)n2)c1,> 30 µM (inactive)
19,CC(C)c1cc(C(N)=O)c(NC(=O)C2CCC2)s1,> 30 µM (inactive)
20,CC(=O)N1CCN(c2ccccc2NC(=O)c2ccc(Br)o2)CC1,> 30 µM (inactive)
21,O=C(NCCCn1ccnc1)C(=O)NC1CCCCC1,> 30 µM (inactive)
22,O=C(N/N=C/c1cccnc1)c1cc2c(ccc3ccccc32)o1,> 30 µM (inactive)

row,Structure (SMILES),AC50
1,CCNc1cc(N2CCCC2)ccc1[N+](=O)[O-],> 30 µM (inactive)
2,CC(C)(C)c1ccc(/C=C2\Oc3cc(O)ccc3C2=O)cc1,> 30 µM (inactive)
3,O=C(c1ccc(Cn2cnnn2)cc1)N1CCCC(Nc2ccc(F)cc2)C1 (configuration not stated),> 30 µM (inactive)
4,C=CCSc1ncnc2c1oc1nc3c(cc12)COC(C)(C)C3,> 30 µM (inactive)
5,C[n+]1cccc(C2C(C#N)=C(N)Oc3c2ccc2ccccc32)c1 (configuration not stated),> 30 µM (inactive)
6,CCOC(=O)c1cnn(C)c1NC(=O)c1ccc(Cl)cc1Cl,> 30 µM (inactive)
7,COc1ccccc1OCC(=O)Nc1sc2c(c1C(N)=O)CCC2,> 30 µM (inactive)
8,COc1cc(/C=N/NC(=O)c2cccc(C(=O)N/N=C/c3ccc(O)c(OC)c3)n2)ccc1O,> 30 µM (inactive)
9,CCn1c(C)nc2cc(-c3nc4n(n3)Cc3ccccc3-4)ccc21,24.3 µM (active)
10,COc1cccc(-c2nc(-c3ccccc3)[nH]c(=O)c2C#N)c1,> 30 µM (inactive)
11,COc1ccc(CCn2cnc(=O)c(C#N)c2C)cc1OC,> 30 µM (inactive)
12,O=[N+]([O-])c1cc(S(=O)(=O)c2ccc(N3CCCCC3)c([N+](=O)[O-])c2)ccc1N1CCCCC1,> 30 µM (inactive)
13,COc1ccccc1N1CCN(C(=O)c2cc(-c3ccccc3)on2)CC1,> 30 µM (inactive)
14,O=C(c1ccc(Cl)cc1)c1cnc(Nc2ccccc2)s1,> 30 µM (inactive)
15,COC(=O)C1(C#N)C(c2ccccc2)C1(C(=O)OC)C(=O)OC (configuration not stated),> 30 µM (inactive)
16,CC(OC(=O)Cc1c[nH]c2ccccc12)C(=O)c1ccccc1 (configuration not stated),> 30 µM (inactive)
17,COc1ccc(O)c(-c2nc(N)nc(N)n2)c1,> 30 µM (inactive)
18,CC(C)OCCCNc1nc2c([nH]1)c(=O)n(C)c(=O)n2C,> 30 µM (inactive)
19,CN(C)C(=O)c1ccc(NC(=O)c2cc(-n3cnnc3)ccc2Cl)cc1,> 30 µM (inactive)
20,NS(=O)(=O)c1ccc(Nc2nc(-c3ccccc3)cs2)cc1,> 30 µM (inactive)
21,Cc1cccc(NC(=O)CSCc2nc3c(nnn3Cc3ccc(F)cc3)c(=O)[nH]2)c1C,> 30 µM (inactive)
22,CCc1cc(C(=O)c2ccc(OC)cc2)c(NC(=O)COCC(=O)O)s1,> 30 µM (inactive)

row,Structure (SMILES),AC50
1,O=C(O)CCSc1nnc(-c2ccncc2)n1-c1ccccc1,> 30 µM (inactive)
2,CC(C)=CC(=O)NCc1c(Cl)cccc1-n1cccc1,> 30 µM (inactive)
3,O=C(NCCN1CCN(Cc2ccccc2)CC1)Nc1cc(Cl)cc(Cl)c1,> 30 µM (inactive)
4,CCCCN(CC)C(=O)c1oc2ccc(S(=O)(=O)N3CCCC3)cc2c1C,> 30 µM (inactive)
5,CS(=O)(=O)Nc1ccc(-c2cc(/C=C3\SC(N)=NC3=O)c[nH]c2=O)cc1,> 30 µM (inactive)
6,COc1ccc(Cl)cc1Nc1nc(N)c2ccccc2n1,> 30 µM (inactive)
7,COc1ccc(NC(=O)Nc2ccc(F)cc2F)c(C)c1,> 30 µM (inactive)
8,O=C(CCN1CCOCC1)Nc1cccc(Br)c1,> 30 µM (inactive)
9,CC(C)(C)C(=O)c1cnc(Nc2ccccc2Cl)s1,> 30 µM (inactive)
10,Cn1c(=O)c2[nH]c(N3CCOCC3)nc2n(-c2ccccc2)c1=O,> 30 µM (inactive)
11,O=S(=O)(c1cccc(NC(=S)NCc2ccco2)c1)N1CCOCC1,> 30 µM (inactive)
12,O=C(c1ccc2c3n(nc2c1)-c1ccccc1CO3)N1CCOCC1,22.5 µM (active)
13,CCOC(=O)CC(C#N)c1c[nH]c2ccccc12 (configuration not stated),> 30 µM (inactive)
14,COc1ccc2cc(C(=O)NCc3ccco3)c(=O)oc2c1,> 30 µM (inactive)
15,COc1cc(Br)c(C2C(C#N)=C(N)Oc3n[nH]c(-c4cccnc4)c32)cc1OC (configuration not stated),> 30 µM (inactive)
16,Cc1sc2ncnc(NCCCN3CCCC3=O)c2c1C,> 30 µM (inactive)
17,Cc1cc(NC(=O)CCSc2nc(-c3ccco3)cc(C(F)(F)F)n2)n(-c2ccccc2)n1,> 30 µM (inactive)
18,O=C(O)COc1c(Cl)cc(/C=C2/NC(=O)NC2=O)cc1Br,> 30 µM (inactive)
19,CC(C)(C)NC(=O)/C(=C\c1ccccc1F)NC(=O)c1ccc([N+](=O)[O-])cc1,> 30 µM (inactive)
20,CC(=O)Nc1sc2c(c1C(N)=O)CCCC2,> 30 µM (inactive)
21,COc1ccccc1NC(=O)Nc1ccccc1Br,> 30 µM (inactive)
22,CC(=O)N1CCN(c2ccccc2NC(=O)c2ccc(-c3cccc([N+](=O)[O-])c3)o2)CC1,> 30 µM (inactive)

row,Structure (SMILES),AC50
1,Cc1cccc(/C(N)=N/OC(=O)c2ccc3c(c2)OCO3)c1,27.3 µM (active)
2,CCCCOC(=O)Nc1nnc(COc2ccccc2)s1,> 30 µM (inactive)
3,N#Cc1c2c(c(NCc3ccco3)n3c1nc1ccccc13)CCC2,> 30 µM (inactive)
4,Nc1ncnc2c1ncn2[C@@H]1O[C@H](COS(=O)(=O)O)[C@@H](O)[C@H]1O,> 30 µM (inactive)
5,CCC(C)Nc1nc(N)c([N+](=O)[O-])c(N2CCCCCC2)n1 (configuration not stated),> 30 µM (inactive)
6,CCCC1=C(C(=O)OCC)C(c2ccc(N(C)C)cc2)n2ncnc2N1 (configuration not stated),> 30 µM (inactive)
7,CN(C)Cc1c(C(=O)N/N=C/C2CC=CCC2)nnn1-c1nonc1N (configuration not stated),> 30 µM (inactive)
8,COc1ccc(C(=O)c2sc3nc(-c4ccc(OC)cc4)ccc3c2N)cc1,> 30 µM (inactive)
9,Cc1nc(NCC2CCCO2)nc2c1C(=O)CC(C)(C)C2 (configuration not stated),> 30 µM (inactive)
10,CCc1c(C)c(C#N)c2nc3ccccc3n2c1NCC1CCCO1 (configuration not stated),> 30 µM (inactive)
11,Cc1ccc(NC(=O)CSCc2nc3c(nnn3Cc3ccc(F)cc3)c(=O)[nH]2)c(C)c1,> 30 µM (inactive)
12,CC(=O)Nc1ccc(C2(c3ccc(NC(C)=O)cc3)NC(=O)c3ccccc32)cc1,> 30 µM (inactive)
13,COc1ccc(/C=C2\Oc3cc(OCC(=O)N4CC(O)C[C@H]4C(=O)O)ccc3C2=O)c(OC)c1OC (some centres not stated),> 30 µM (inactive)
14,O=C(CNC(=O)c1ccccc1)N/N=C/C=C/c1ccccc1,> 30 µM (inactive)
15,C#CCOCCOCCOCCNc1nc(N2CCN(C(=O)CCCCCCCCCCNC(=O)[C@H]([C@@H](C)CC)n3cc(CCCCCN)nn3)CC2)nc(N2CCN(C(=O)CCCCCCCCCCNC(=O)[C@H](CO)n3cc(CCCCCN)nn3)CC2)n1,> 30 µM (inactive)
16,N#CC1=C(SCc2ccccc2)NC(=O)CC1c1ccco1 (configuration not stated),> 30 µM (inactive)
17,COc1ccc(/C=C2\Oc3cc(OCC(=O)N4CC(O)C[C@H]4C(=O)O)ccc3C2=O)cc1OC (some centres not stated),> 30 µM (inactive)
18,CC(=O)c1cccc(NC(=S)NC(=O)CC(C)C)c1,> 30 µM (inactive)
19,CCOc1ccc(S(=O)(=O)Nc2cccc(C(=O)NCCCn3ccnc3)c2)cc1,> 30 µM (inactive)
20,CCOc1ccc(Nc2nc(N(C)c3ccccc3)nc(N)c2[N+](=O)[O-])cc1,> 30 µM (inactive)
21,Nc1nccnc1C(=O)N/N=C/c1ccco1,> 30 µM (inactive)
